Assay outcomes (PubChem BioAssay)
nsP2pro primary: inhibitors of chikungunya virus nsP2 protease | Q8JUX6 | FRET peptide cleavage, nsP2pro, fluorescence 1 h | Potency, µM (doses to about 24.9 µM), actives largely listed as inhibitors | 1.1% of 31,000 active; also: nearly all actives have a fitted effect of over 60% in size
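Enzyme 150 nM, substrate 2.5 uM (both final); Tris-HCl 10 mM pH 8.0 + 0.01% Tween 20; cpd up to 25 uM, 7 pts; 15 min preinc., 1 h RT; fluorescence ex 525/em 598.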
CHIKV nsP2 cell: cell-based CHIKV nsP2 protease inhibition, secondary; shares compounds with nsP2pro primary; cell-based CHIKV nsP2 protease reporter assay; Potency, µM (series often up to 51.1 µM), actives largely listed as inhibitors; 10% of 450 active; AID 1964100; also: nearly all actives have a fitted effect of over 70% in size
CHIKV NSP2 FL: inhibits full-length CHIKV NSP2 enzyme. Potency, µM (top dose mostly 50.7 µM), usual class: inhibitors. AID 1964101. 39% of 410 active. Full-length CHIKV NSP2 protease enzymatic counterscreen. shares compounds with nsP2pro primary; also: nearly all actives have a fitted effect of over 65% in size
Furin counterscr: selectivity counter-screen for CHIKV nsP2 protease inhibitors: human furin; shares compounds with nsP2pro primary; Recombinant human furin enzymatic counterscreen, fluorogenic substrate; Potency, µM (top dose mostly 50.6 µM), hits mostly inhibitors; 6% of 410 active; AID 1964102
nsP2 NS23 pep: nsP2pro inhibition on native NS2/3 peptide substrate; shares compounds with nsP2pro primary; Potency, µM (doses to about 51 µM), most hits filed as inhibitors; 34% of 410 active; Purified CHIKV nsP2 protease, endogenous NS2/3 peptide cleavage; also: nearly all actives have a fitted effect of over 55% in size
Papain cs: inhibits papain in a CHIKV nsP2 protease selectivity counterscreen | shares compounds with nsP2pro primary | purified papain protease activity, enzymatic inhibition | Potency, µM (top dose mostly 51 µM), most hits filed as inhibitors | 5% of 410 active | AID 1964104
nsP2pro conf qHTS: confirmation of CHIKV nsP2 protease inhibitors | shares compounds with nsP2pro primary | CHIKV nsP2 protease enzymatic activity, qHTS | Potency, µM (series often up to 25.5 µM), most hits filed as inhibitors | 43% of 410 active; also: nearly all actives have a fitted effect of over 75% in size
HCV NS3 counter: selectivity counter-screen for CHIKV nsP2 protease inhibitors: HCV NS3/4A | shares compounds with nsP2pro primary | HCV NS3/4A protease biochemical counterscreen | Potency, µM (highest dose often 50.9 µM), most hits filed as inhibitors | AID 1964106 | 20% of 410 active; also: nearly all actives have a fitted effect of over 55% in size
Of the large screens only hits and unclear results are named; the others gave an inactive call (follow-up assays come after a bar, where shown). Shown is part of a subset that was picked to be rich in hits. Calls follow the shape of the full dose curve.

COc1ccccc1NC(=O)C1=C(C)Nc2nc(-c3ccco3)nn2C1c1ccccc1F (stereo not drawn)	nsP2pro primary inconclusive | CHIKV nsP2 cell inactive
C=C1C(=O)O[C@@H]2/C=C(/C)CC3C=C(C[C@H](OC(=O)/C(C)=C\C)[C@@H]12)C(=O)O3 (stereo partly drawn)	none
COc1ccc(-c2nc3ccc(OC)cc3s2)cc1	none
COC1=Cc2c(nc3n(c2=O)C(C)C(=O)NC3(O)C(C)C)OC=C1 (stereo not drawn)	nsP2pro primary inconclusive | CHIKV nsP2 cell inactive | CHIKV NSP2 FL inactive | Furin counterscr inactive | nsP2 NS23 pep inactive | Papain cs inactive | nsP2pro conf qHTS inconclusive | HCV NS3 counter inactive
CC1(C)O[C@H]2CC(=O)OC[C@]23[C@H]2CC[C@@]4(C)[C@H](c5ccoc5)OC(=O)[C@H]5O[C@]54[C@]2(C)C(=O)C[C@@H]13	none
N#Cc1nc(Nc2cc(F)cc(F)c2)c2ncn(CCN3CCCC3)c2n1	none
Cc1cc(C)nc(NC(=S)N2CCN(c3ccc(Cl)nn3)CC2)c1	none
Nc1nc(Nc2ccc3c(c2)CC[C@@H](N2CCCC2)CC3)nn1-c1cc2c(nn1)-c1ccccc1CCC2	none
CC1=C(C(=O)N(C)C)C(c2ccccc2Br)N=C(Nc2nc3ccccc3o2)N1 (stereo not drawn)	none
CCOC(=O)c1cnc2ccc(OCC)cc2c1N1CCN(c2ccccc2F)CC1	none
O=C1C2CC=CCC2C(=O)N1SC(Cl)(Cl)Cl (stereo not drawn)	nsP2pro primary 1.8µM | CHIKV nsP2 cell inconclusive | CHIKV NSP2 FL 2.9µM | Furin counterscr inactive | nsP2 NS23 pep 5.8µM | Papain cs inactive | nsP2pro conf qHTS 0.9µM | HCV NS3 counter inconclusive
CC(C)(C)n1cnc2cc(C(=O)N3CCCCC3)ccc21	none
CC1CCc2c(cc(Br)c(F)c2Br)N1C=O (stereo not drawn)	nsP2pro primary inconclusive | CHIKV nsP2 cell inactive | CHIKV NSP2 FL inconclusive | Furin counterscr inactive | nsP2 NS23 pep inconclusive | Papain cs inactive | nsP2pro conf qHTS inconclusive | HCV NS3 counter inconclusive
CC(CO[C@@H]1O[C@H](COC(=O)/C=C/c2ccc(O)c(O)c2)[C@@H](O)[C@H](O)[C@H]1O)C1(O)COC(=O)C1 (stereo partly drawn)	nsP2pro primary inconclusive | CHIKV nsP2 cell inactive | CHIKV NSP2 FL inactive | Furin counterscr inactive | nsP2 NS23 pep inactive | Papain cs inactive | nsP2pro conf qHTS inactive | HCV NS3 counter inactive
FC(F)(F)c1cccc(N2CCN(C(=S)Nc3ccccn3)CC2)c1	none
C[C@@H]1NC(=O)[C@@H]2CCCN2C(=O)[C@H](CC(N)=O)NC(=O)[C@@H]2CSSC[C@H](N)C(=O)N[C@H]3CSSC[C@H](NC1=O)C(=O)N[C@@H]([C@@H](C)O)C(=O)NCC(=O)N[C@H](C(=O)N[C@@H](Cc1ccc(O)cc1)C(=O)O)CSSC[C@H](NC(=O)[C@H](Cc1ccc(O)cc1)NC(=O)[C@H](CCC(=O)O)NC3=O)C(=O)N2	none
CC(=O)N1CCN(c2ccc(C(=O)N3CCN(Cc4ccccc4)CC3)nn2)C(=O)C1	nsP2pro primary 3.5µM | CHIKV nsP2 cell inactive | CHIKV NSP2 FL 7.3µM | Furin counterscr inactive | nsP2 NS23 pep 15µM | Papain cs inactive | nsP2pro conf qHTS 8µM | HCV NS3 counter 5.2µM
Nc1cc(F)ccc1NC(=O)c1ccc(CNC(=O)/C=C/c2cccnc2)cc1	none
CCN1C(=O)N(c2c(F)c(OC)cc(OC)c2F)Cc2cnc3[nH]c(CN4CCOCC4)cc3c21	none
COC(=S)NCCn1c([N+](=O)[O-])cnc1C	none
COc1ccc(S(=O)(=O)N2C[C@@H]3C[C@H](C2)c2ccc(NS(=O)(=O)c4cccc(F)c4)c(=O)n2C3)cc1	none
